# Hits are enriched below; roughly 2.2% of the tested compounds scored in any of these assays.
# TDP-43 yeast inh – inhibitors of TDP-43 toxicity in yeast. TDP-43 expressing yeast growth rescue, BacTiter-Glo, 24 h. Potency, µM (doses to about 46.1 µM), for inactives: top-dose growth rescue (activation), actives largely listed as activators. hit rate 1.8% among 410,000. AID 652104; also: % of control where 0% means no effect; nearly all actives have a fitted effect of over 50% in size
#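 Growth rescue of TDP-43-toxic yeast measured as ATP luminescence (BacTiter-Glo). Cells grown to mid-log in raffinose, induced in galactose at OD600=0.02, exposed to compound 24 hr at 30 deg C.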
# ERG-DNA inh – inhibitors of human ERG Ets domain-DNA interaction; hit rate 0.028% among 370,000; P11308; Potency, µM (highest dose often 76.9 µM), inactives show at the top dose FP activity, negative = inhibition, most hits filed as inhibitors; fluorescence polarization, His-ERG Ets domain / labelled DNA; AID 624246; active = well fitted inhibition curve with a large enough effect in the polarisation, with a control signal flat; inconclusive = small, poorly fitted or top-dose-only effect, or effect the other way, or a change in a side signal; inactive = no such curve, though single readings can be large or run the other way; the % refers to the polarisation;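 also: polarization taken with two DNA probes labelled with fluorescein and Texas red; % of control where 0% means no effect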
# Target sequence (P11308 whole entry, looked up, the tested form may be a part): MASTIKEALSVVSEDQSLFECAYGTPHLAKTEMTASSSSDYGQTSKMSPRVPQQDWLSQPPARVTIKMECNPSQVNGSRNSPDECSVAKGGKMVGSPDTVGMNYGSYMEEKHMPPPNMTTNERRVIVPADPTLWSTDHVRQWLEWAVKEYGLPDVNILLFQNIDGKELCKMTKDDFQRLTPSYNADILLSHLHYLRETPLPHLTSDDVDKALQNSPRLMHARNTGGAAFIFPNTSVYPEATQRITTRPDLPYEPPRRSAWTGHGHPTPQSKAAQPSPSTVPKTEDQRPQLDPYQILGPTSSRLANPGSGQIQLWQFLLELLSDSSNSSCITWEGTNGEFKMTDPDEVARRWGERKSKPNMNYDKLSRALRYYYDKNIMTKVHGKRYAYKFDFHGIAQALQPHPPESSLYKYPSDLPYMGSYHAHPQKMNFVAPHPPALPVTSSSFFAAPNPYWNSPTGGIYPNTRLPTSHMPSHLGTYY
#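 His-tagged ERG Ets domain (1 uM in the protein solution; 300mM KCl, 50mM Tris-HCl, 1mM EDTA, 1mM DTT, pH 7.5) received compound, then a probe mix of 5 nM fluorescein-DNA and 100nM Texas-615-DNA. Fluorescence polarization was read for both dyes.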
# Mito fusion act – inhibitors of mitochondrial division or activators of mitochondrial fusion | S. cerevisiae fusion-defective mutant growth rescue, CellTiterGlo 48 h | Potency, µM (doses to about 46.1 µM), for inactives: top-dose growth rescue (activation), hits mostly activators | hit rate 0.23% among 320,000 | AID 485298; also: % of control where 0% means no effect; nearly all actives have a fitted effect of over 45% in size
#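 Compounds are tested for their ability to restore growth of mitochondrial fusion-defective yeast strains at non-permissive 37C in YPEG medium over 48 hours. Viability is quantified by luciferase luminescence.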
# aSyn yeast inh – inhibitors of alpha-synuclein toxicity in yeast | Yeast expressing alpha-synuclein, growth rescue, BacTiter-Glo, 24 h | Potency, µM (highest dose often 46.1 µM), for inactives: top-dose growth rescue (activation), actives largely listed as activators | hit rate 0.14% among 370,000; also: % of control where 0% means no effect; nearly all actives have a fitted effect of over 65% in size
#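 Galactose-induced alpha-syn yeast (OD600=0.02, raffinose-pregrown) + pinned cpd, 24 hr, 30 deg C; growth by BacTiter-Glo luminescence. Growth restoration scores as activation.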
# FUS suppressor – FUS proteinopathy suppression in yeast; S. cerevisiae FUS-expressing, growth rescue, OD600, 24 h; Potency, µM (titrated, usually from 76.6 µM), usual class: activators; hit rate 0.24% among 390,000; AID 1347120;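 also: plate controls were DMSO vehicle for no effect and reference control for full effect; nearly all actives have a fitted effect of over 55% in size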
#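 Toxicity suppression screen in FUS-yeast. Cells induced with 2% galactose, starting OD 0.005, treated 24hr at 30C with compounds at multiple final concentrations; growth by OD600.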
# Abeta yeast res – restores growth of yeast expressing A-beta42 peptide | yeast expressing A-beta42, growth rescue, OD600, 48 h; response scale: 0% DMSO, 100% iron-clioquinol control | Potency, µM (top dose mostly 46.1 µM), hits mostly activators | hit rate 0.063% among 410,000; also: nearly all actives have a fitted effect of over 55% in size
#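 Yeast growth medium received pinned compounds, then yeast cells expressing toxic A-beta were added; plates incubated at 30 C for 48 hr. Growth read as absorbance at 600 nm, normalized to DMSO and equimolar FeCl3 plus clioquinol controls.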
# Starred values were filed as active, the others as inactive; i = inactive; u = inconclusive; x = no result given. Unless noted, calls follow the shape of the dose curve; as a rule, active = well fitted curve in the direction sought with a large enough effect; inconclusive = small, poorly fitted or top-dose-only effect, or another doubt; inactive = no such curve, though single readings can be large; an effect the other way counts as inactive or inconclusive. Potency is read from the fitted curve at half-maximal effect.
SMILES,TDP-43 yeast inh,ERG-DNA inh,Mito fusion act,aSyn yeast inh,FUS suppressor,Abeta yeast res
COc1ccccc1N1CCN(C(=O)Cn2ncc3ccsc3c2=O)CC1,-14%,0%,x,1%,i,i
CC(=O)Nc1cccc(-c2csc(Nc3ccc(C)cn3)n2)c1,u,3%,u,1%,i,i
Cc1ccc(Cl)cc1Nc1nc(-c2cccnc2)cs1,13µM*,6%,7%,3%,i,i
COc1cc2cc(CCCOC(=O)c3ccc(F)cc3)oc(=O)c2cc1OC,20µM*,-3%,5%,-5%,i,i
CCN(CC)C(=O)CC[C@H]1CC[C@]2(CCCN(C(=O)C3CCCC3)C2)O1,x,x,x,x,i,x
CC(C)OC(=O)c1c(NC(=O)C2c3ccccc3Oc3ccccc32)sc2c1CCCC2,0%,-3%,x,x,i,i
COc1ccc(/C(O)=C/C(=O)C(=O)NNC(=O)C(O)(c2ccccc2)c2ccccc2)cc1,2%,-6%,-1%,8%,28µM*,i
COc1ccccc1C(C[N+](=O)[O-])c1c[nH]c2ccccc12 (centres undefined),20µM*,-4%,19%,u,i,i
COC(=O)c1cccc(NC(=S)Nc2cccc(Cl)c2Cl)c1,18µM*,-8%,-1%,4%,i,i
O=C(c1ccco1)N1CCN(c2ncnc3scc(-c4ccc(Cl)cc4)c23)CC1,25µM*,x,x,4%,i,i
CC/C(O)=C1\C(=O)CC(C)(C)CC1=Nc1ccccc1C,22%,-6%,11µM*,5%,i,i
COc1ccc(C(O)c2nc(-c3ccccc3)cs2)cc1 (centres undefined),35µM*,x,x,20%,i,u
Cc1ccc(S(=O)(=O)c2c(O)cc(C)c(NS(=O)(=O)c3ccc(Br)cc3)c2C)cc1,-20%,0%,x,x,i,i
COCCN1Cc2cccc(C(=O)Nc3ccc(C)c(F)c3)c2C1=O,13µM*,-2%,x,x,i,i
CCOC(=O)c1cccc(NS(=O)(=O)c2cc(-c3cnc(C4CC4)o3)ccc2C)c1,20µM*,-1%,x,x,i,i
CC(=O)C1=C(C)NC(SCC(=O)c2ccc(Cl)c(Cl)c2)=C(C#N)C1c1ccco1 (centres undefined),-1%,x,u,6%,i,i
O=S(Cc1ccc(Br)cc1)Cc1nnc(SCc2ccc(Br)cc2)n1-c1ccccc1 (centres undefined),u,6%,5%,u,x,u
O=C1C=C(c2cccc(Cl)c2)C[C@@H](c2ccc(Cl)cc2)C1,0%,-10%,u,3%,u,i
COc1ccc(-c2csc(C(O)c3ccc(F)cc3)n2)cc1 (centres undefined),22µM*,x,x,u,i,i
COc1ccccc1NC(=O)COc1cccnc1[N+](=O)[O-],7.9µM*,4%,x,9%,i,i
COc1cccc(CN=c2c([N+](=O)[O-])nn(-c3ccccc3C)n2O)c1,u,-10%,-2%,-2%,x,i
COc1ccccc1Nc1nc(Cl)nc(NC(C)(C)C)n1,22µM*,5%,6%,0%,i,i
O=[N+]([O-])c1nn(-c2cccc(Cl)c2)n(O)c1=NCc1cccnc1,11µM*,-7%,9%,-3%,x,i
COC(=O)c1cnn(-c2nc(OC)cc(OC)n2)c1C,5%,4%,1%,8%,x,i
COCCCNC(=O)c1ccc2c(c1)nc1n2CCCCC1,-7%,-5%,x,x,i,i
SMILES,TDP-43 yeast inh,ERG-DNA inh,Mito fusion act,aSyn yeast inh,FUS suppressor,Abeta yeast res
CC1CCC2(CCC(=O)N2CCCOC(=O)Nc2cccc(C(F)(F)F)c2)CC1 (centres undefined),x,x,x,x,i,x
O=[N+]([O-])c1nn(-c2ccc3c(c2)OCCO3)n(O)c1=NCc1ccc(F)cc1Cl,22µM*,-5%,1%,-1%,i,i
O=C(c1cc([N+](=O)[O-])ccc1N1CCOCC1)N1CCN(c2ccccc2)CC1,x,x,-1%,x,x,x
N#CCCCc1cn(-c2ccc(-c3noc4c3C(=O)N(CC(=O)N3CCOCC3)CC4)cc2)nn1,x,x,x,x,i,x
Cc1ccc(Cl)c(NC(=O)Nc2csc3c2CCCC3)c1,10%,3%,x,x,i,i
Clc1cccc(CNc2ccn3nc(-c4cccs4)cc3n2)c1,18µM*,x,x,u,i,u
COc1ccc(/C=C2\C(=O)ON=C2c2ccccc2)cc1OC,u,20%,-4%,u,i,i
CN(CC(=O)Nc1cccc(F)c1)C(=O)/C=C/c1cc(Br)ccc1OC(F)F,20µM*,-8%,u,4%,i,i
CCOc1ccccc1CNC(=O)c1cnc2sc(N3CCCCCC3)nn2c1=O,23%,2%,x,x,i,i
Cc1ccc(N(CC(=O)NCCc2ccccc2)S(=O)(=O)N(C)C)cc1,15%,2%,x,x,i,i
CCCS(=O)(=O)N1CCN(C(=O)c2ccc(-c3ccccc3)cc2)CC1,18µM*,-1%,-8%,u,i,i
COc1ccc(CNC(=O)CSCc2cnn(-c3ccccc3)c2-n2cccc2)cc1,u,-4%,6%,11%,i,i
O=C(OCn1ncc(Cl)c(Cl)c1=O)c1ccccc1Cl,5.6µM*,-16%,-18%,11%,i,i
CC1C(=O)N(Cc2cn(Cc3ccco3)nn2)CCS(=O)(=O)N1Cc1ccc(-c2ccc(Cl)c(Cl)c2)cc1 (centres undefined),35µM*,x,x,u,u,i
CCOC(=O)c1ccccc1NC1c2ccccc2C(=O)N1C1CCN(C(=O)OCC)CC1 (centres undefined),20%,-5%,35µM*,-1%,i,i
O=[N+]([O-])c1nn(-c2ccc(Cl)cc2)n(O)c1=NCc1ccccc1Cl,u,21%,-4%,25%,i,i
COc1ccc(/C=C2/C(=O)ON=C2C)cc1Br,-44%,5%,11%,-13%,i,i
O=C(O)CCn1c(=O)c2cccn2c2cccnc21,12%,0%,x,x,i,i
CCn1c(=O)c2cc(C(=O)N(C)c3ccc(OC)cc3OC)sc2c2ccccc21,19%,0%,29%,-1%,2µM*,i
O=S(=O)(c1ccccc1)N(CC(F)(F)F)c1ccc(C(O)(C(F)(F)F)C(F)(F)F)cc1,22µM*,x,x,-19%,i,u
CCOC(=O)c1sc(NC(=O)c2c(-c3ccccc3)c(-c3ccccc3)nn(C)c2=O)nc1C,16µM*,u,x,x,u,i
COC[C@@H]1CCCN1c1ccc2c(c1)O[C@H]1CCN(C1)S2(=O)=O,x,x,x,x,i,x
CC(C)C[C@H](NC1(C(=O)NCCc2c[nH]c3ccccc23)CCC1)C(=O)NCCCc1ccccc1,x,x,x,x,i,x
CCn1c(/C=C/c2ccc(O)cc2)nc2ccccc2c1=O,18µM*,3%,3%,2%,i,i
